Consider 32 compounds from PubChem BioAssay (NCATS).

SMILES strings stand for the structures. Results filed as inconclusive are left out. Entries that show only a call come without a potency. The source made the active and inactive calls. The call rests on the fitted dose curve; in most records, active means well fitted curve in the direction sought with a large enough effect; inconclusive means small, poorly fitted or top-dose-only effect, or another doubt; inactive means no such curve, though single readings can be large; an effect the other way counts as inactive or inconclusive.

Test [1] addresses Lysine-specific demethylase 5B (Homo sapiens) (UniProt Q9UGL1). The test can be described thus: Optimization screen for KDM5B Histone Demethylases FDH coupled qHTS against the LOPAC library (AID 1347166). The gist of the method:
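KDM5BDeltaAP (200nM final) preincubated 10 min with compound, then 12.5uM H3K4Me3, 25uM a-ketoglutarate, ascorbate, Fe(II), NAD+ and FDH added; 50mM HEPES pH 7.5, 0.01% Tween-20. NADH fluorescence (340/450 nm) change over 30 min, room temperature.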

Test [2] is described as follows: HepG2 cells viability qHTS for Zika virus inhibitors (AID 1347168). The method, boiled down:
(§1)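 Counter-screen for cytotoxicity of hits from NS2B-NS3 protease qHTS. Overnight-attached cells (2.5 x 10^5 cells/mL, DMEM/4% FBS) were dosed in titration, incubated 24 to 48 hours, then assayed by CellTiter Glo.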

Test [3] is described as follows: Tertiary RLuc qRT-PCR qHTS assay for Zika virus inhibitors (AID 1347169). Further: top concentration of the series differs between compounds; nearly all actives have a fitted effect of over 55% in size. The method, boiled down:
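Vero cells (1,000/well) infected with recombinant ZIKV-RLuc (Cambodian) at MOI 1-2 after compound addition, 48-72 hrs at 37 degrees C. Live-cell Renilla luciferase substrate added; luminescence read after 1-1.5 hrs.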

Test [4] can be described thus: Vero cells viability qHTS for Zika virus inhibitors (AID 1347167). The gist of the method: as §1
The nature of test [5]: OV-KATE Cancer Cell Toxicity qHTS against the NCATS CANVASS Library (AID 1347345). The method, boiled down: (§2)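 Viability was assessed by adding CellTiter-Glo reagent to treated cultures and reading luminescence after 15min at room temperature. Treatment lasted 72 h at 37 degrees C/5% CO2, using an 11-point series on 1000 cells/well.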
Test [6] can be described thus: HPAF-II Cancer Cell Toxicity qHTS against the NCATS CANVASS Library (AID 1347346). Further: nearly all actives have a fitted effect of over 55% in size. The gist of the method: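 HPAF-II cells at 1000 cells/well were treated with an 11-point concentration series for 72 hours at 37 degrees C. Viability read by CellTiter-Glo luminescence.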
Test [7] can be described thus: UWB1.289 Cancer Cell Toxicity qHTS against the NCATS CANVASS Library (AID 1347347). Further: nearly all actives have a fitted effect of over 60% in size. The gist of the method: as §2
Test [8] is described as follows: OV-SAHO Cancer Cell Toxicity qHTS against the NCATS CANVASS Library (AID 1347348). Further: nearly all actives have a fitted effect of over 55% in size. The method, boiled down: as §2
The nature of test [9]: Panc-1005 Cancer Cell Toxicity qHTS against the NCATS CANVASS Library (AID 1347349). Further: nearly all actives have a fitted effect of over 60% in size. The gist of the method:
as §2

Test [10] can be described thus: SW1088 Cancer Cell Toxicity qHTS against the NCATS CANVASS Library (AID 1347350). Further: nearly all actives have a fitted effect of over 75% in size. The method, boiled down:
as §2

Test [11] can be described thus: U-118MG Cancer Cell Toxicity qHTS against the NCATS CANVASS Library (AID 1347351). The method, boiled down: as §2
A short description of test [12]: COV-362 Cancer Cell Toxicity qHTS against the NCATS CANVASS Library (AID 1347352). The method, boiled down:
(§3)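 Cells at 1000/well were given compound 4 h after plating in an 11-point series. Viability was read by CellTiter-Glo luminescence after 72 h at 37 degrees C.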

A short description of test [13]: A2780 Cisplatin Sensitive Ovarian Cancer Cell Toxicity qHTS against the NCATS CANVASS Library (AID 1347353). Further: nearly all actives have a fitted effect of over 60% in size. The conditions noted are these: A2780 ovarian cancer viability, ATPLite luminescence, 72 h; at 46.1 µM (top of the series). The method, boiled down: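 A2780 cells, 750/well, settled 4 h at 37 °C, then treated with an 11-point compound series for 72 h. Viability was read as ATPLite luminescence after 10 min at room temperature, with bortezomib as control.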

The nature of test [14]: UWB1.289-WTBRCA1 Cancer Cell Toxicity qHTS against the NCATS CANVASS Library (AID 1347354). The method, boiled down:
as §3

The nature of test [15]: HPAF-II 24hr Apoptosis Induction qHTS against the NCATS CANVASS Library (AID 1347356). The gist of the method: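 HPAF-II cells (500/well) exposed to compounds in 11-point series for 24 h at 37 degrees C; caspase-3/7 activity read by Caspase-Glo luminescence after 15 min at room temperature. Doxorubicin titration as control.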
Test [16] in a line: HEK293 18hr Apoptosis Induction qHTS against the NCATS CANVASS Library (AID 1347357). The method, boiled down: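 HEK293 cells (500/well, DMEM + 10% FBS) treated with an 11-point series for 18 h at 37 degrees C. Caspase-3/7 activity read by Caspase-Glo luminescence after 15 min at room temperature.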
Test [17] can be described thus: HPAF-II 12hr Apoptosis Induction qHTS against the NCATS CANVASS Library (AID 1347358). The gist of the method:
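HPAF-II cells, 500/well in DMEM + 10% FBS, exposed 12 hours at 37 degrees C to compound (11-point). Caspase-Glo 3/7 added for 15 min at room temperature; luminescence reflects caspase-3/7 activity.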

Test [18] in a line: HEK293 24hr Apoptosis Induction qHTS against the NCATS CANVASS Library (AID 1347359). The gist of the method:
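HEK293 cells (500/well, DMEM + 10% FBS) were exposed to compounds in an 11-point series for 24 hours at 37 degrees C, then caspase-3/7 activity was read by Caspase-Glo DEVD luciferase luminescence after 15 min.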

Test [19] is described as follows: HPAF-II 18hr Apoptosis Induction qHTS against the NCATS CANVASS Library (AID 1347360). The gist of the method: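 HPAF-II cells at 500/well were exposed for 18 h at 37 C to an 11-point compound series. Caspase-3/7 activity was read by Caspase-Glo luminescence after 15 min at RT.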
The nature of test [20]: HEK293 12hr Apoptosis Induction qHTS against the NCATS CANVASS Library (AID 1347361). The method, boiled down: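 HEK293 cells (500/well) were exposed to an 11-point qHTS concentration series for 12 hours at 37 degrees C. Caspase-3/7 activity was then read by DEVD-substrate luciferase luminescence after 15 min at room temperature.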

Lysine-specific demethylase 5B (Homo sapiens), sequence (Q9UGL1 whole entry, looked up): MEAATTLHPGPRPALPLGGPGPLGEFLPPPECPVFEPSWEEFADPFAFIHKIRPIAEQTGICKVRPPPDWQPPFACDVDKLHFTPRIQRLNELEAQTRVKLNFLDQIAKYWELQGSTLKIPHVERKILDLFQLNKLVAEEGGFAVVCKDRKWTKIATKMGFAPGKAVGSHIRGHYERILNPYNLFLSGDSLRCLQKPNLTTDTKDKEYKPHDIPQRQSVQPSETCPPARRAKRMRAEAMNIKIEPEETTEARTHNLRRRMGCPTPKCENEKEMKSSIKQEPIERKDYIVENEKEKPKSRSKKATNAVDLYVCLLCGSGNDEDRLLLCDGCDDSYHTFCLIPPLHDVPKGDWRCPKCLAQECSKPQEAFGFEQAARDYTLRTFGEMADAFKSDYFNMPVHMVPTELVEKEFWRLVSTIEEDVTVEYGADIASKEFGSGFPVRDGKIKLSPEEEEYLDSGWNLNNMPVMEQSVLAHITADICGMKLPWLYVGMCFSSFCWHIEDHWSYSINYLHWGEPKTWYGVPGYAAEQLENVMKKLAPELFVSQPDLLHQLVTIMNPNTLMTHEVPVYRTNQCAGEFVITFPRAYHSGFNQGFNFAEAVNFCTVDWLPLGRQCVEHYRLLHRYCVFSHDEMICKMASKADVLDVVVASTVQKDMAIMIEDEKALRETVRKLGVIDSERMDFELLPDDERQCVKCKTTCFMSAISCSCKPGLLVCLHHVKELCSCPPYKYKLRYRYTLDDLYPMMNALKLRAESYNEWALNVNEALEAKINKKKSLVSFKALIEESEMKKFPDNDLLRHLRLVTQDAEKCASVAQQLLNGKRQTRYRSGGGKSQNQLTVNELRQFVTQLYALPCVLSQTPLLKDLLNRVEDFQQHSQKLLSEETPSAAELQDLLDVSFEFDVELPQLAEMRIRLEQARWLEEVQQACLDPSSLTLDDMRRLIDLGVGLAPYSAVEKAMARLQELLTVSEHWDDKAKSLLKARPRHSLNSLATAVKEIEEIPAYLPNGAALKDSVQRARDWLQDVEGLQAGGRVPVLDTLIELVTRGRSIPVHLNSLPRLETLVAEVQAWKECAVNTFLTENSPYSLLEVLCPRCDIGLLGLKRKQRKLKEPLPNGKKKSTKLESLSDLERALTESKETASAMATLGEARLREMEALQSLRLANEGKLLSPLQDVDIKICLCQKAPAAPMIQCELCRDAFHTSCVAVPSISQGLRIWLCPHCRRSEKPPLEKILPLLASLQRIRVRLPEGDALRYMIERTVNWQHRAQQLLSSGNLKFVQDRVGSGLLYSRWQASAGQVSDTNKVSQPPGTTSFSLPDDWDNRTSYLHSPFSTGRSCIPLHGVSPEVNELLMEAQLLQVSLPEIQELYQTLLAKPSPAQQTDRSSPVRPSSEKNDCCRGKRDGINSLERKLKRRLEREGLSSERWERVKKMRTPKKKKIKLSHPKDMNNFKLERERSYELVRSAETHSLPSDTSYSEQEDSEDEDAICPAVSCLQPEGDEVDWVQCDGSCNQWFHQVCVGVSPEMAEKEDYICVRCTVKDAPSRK

For the compound `CCC1C(=O)OCC1Cc1cncn1C` (stereo not drawn), in test [1], the compound was classed as inactive. Same read-out and setting: for `NCCCS(=O)(=O)O` the value was “inactive”. Consider `CN1CCc2cccc3c2C1Cc1ccc(O)c(O)c1-3` (stereo not drawn), for which the result in [1] was inactive.

As to `O=C(c1ccc(OCCCc2cnc[nH]2)cc1)C1CC1`, the compound was classed as inactive in test [1]. As for `O=C1/C(=C/c2ccsc2)CC/C1=C\c1cccs1`, in test [1], the compound was called inactive.

For `CC1OC1P(=O)(O)O` (stereo not drawn), the compound was called inactive in [1].

Turning to `NC[C@@H]1O[C@H](C23CC4CC(CC(C4)C2)C3)Cc2c1ccc(O)c2O`, in test [1], the compound was called inactive. On to `NCC1OC(O[C@H]2[C@H](O)[C@@H](OC3C(O)C(N)CC(N)C3OC3OC(CO)C(O)C(O)C3N)O[C@@H]2CO)C(N)C(O)C1O` (stereo partly drawn), for which, in [1], the outcome was inactive.

Turning to `COc1cccc(OC)c1OCCNCC1COc2ccccc2O1` (stereo not drawn), in [1], the compound was classed as inactive.

With `CN1C2CCC1CC(OC(=O)C(O)c1ccccc1)C2` (stereo not drawn), in [1], the outcome was inactive. `CC(C)NC[C@H](O)COc1cccc2[nH]ccc12`: in test [1], the compound was classed as inactive. For the compound `C=CC(C)=C[C@@]1(C)SC(=O)C(C)=C1O`, in test [1], the result was inactive. Turning to `CC(C)NCC(O)COc1cccc2ccccc12` (stereo not drawn), the compound was called inactive in test [1]. On to `COc1ccccc1N1CCN(CCN(C(=O)c2ccc(I)cc2)c2ccccn2)CC1`, for which the compound was classed as inactive in test [1]. For the compound `c1cnc2c(c1)ccc1cccnc12`, the compound was called inactive in test [1].

For `O=P(O)(O)C(Cl)(Cl)P(=O)(O)O`, in test [1], the compound was called inactive.

Take `O=C(O)[C@@H]1C[C@@H](C(=O)O)N1`: the call in [1] was inactive. On to `CCCCCCCCCCCCCCCCCCNC(=O)OCC(COP(=O)([O-])OCC[n+]1ccsc1)OC` (stereo not drawn), for which the result in [1] was inactive. For `C[N+]1(C)C2CC(OC(=O)[C@H](CO)c3ccccc3)CC1C1OC12` (stereo partly drawn), the call in [1] was inactive. In the case of `CN1C2CC(OC(=O)[C@H](CO)c3ccccc3)CC1C1OC12` (stereo partly drawn), the result in test [1] was inactive. As for `NC[C@H]1O[C@@H](n2cnc3c(N)ncnc32)[C@H](O)[C@@H]1O`, the outcome in test [1] was inactive. As to `O=C1NC(=O)/C(=C/c2ccc(-c3ccc(F)cc3O)o2)S1`, the call in test [2] was inactive. Further, the Potency result in test [3] was “inactive”.

Turning to `CN(C)c1nc2c(Br)c(Br)c(Br)c(Br)c2[nH]1`, the compound was called inactive in test [1]. As for `COc1ccc(Br)cc1S(=O)(=O)NC(=O)/C=C/c1ccccc1Cc1ccc2ccccc2c1`, the compound was classed as inactive in [4] and in test [2].

With `NCCNC(=O)c1ncsc1-c1cccc(F)c1`, in test [1], the call was inactive. Still for that read-out and setting: for `C#C[C@]1(O)CC[C@H]2[C@@H]3CCC4=Cc5oncc5CC4(C)[C@H]3CCC21C` (stereo partly drawn) the value was “inactive”. Same read-out and setting: in the case of `Cc1cc2c(cc1Cl)N(C(=O)Nc1ccc(Oc3cccnc3C)nc1)CC2` it was “inactive”. For the compound `O=C(Nc1cccc(C(=O)Nc2ccc(S(=O)(=O)O)c3cc(S(=O)(=O)O)cc(S(=O)(=O)O)c23)c1)Nc1cccc(C(=O)Nc2ccc(S(=O)(=O)O)c3cc(S(=O)(=O)O)cc(S(=O)(=O)O)c23)c1`, the result in test [1] was inactive. The Potency result in [3] was “inactive”. As for `COC(=O)C1=C(C)NC(C)=C(C(=O)OC)C1c1cccc(NC(=O)NCCCN2CCC(c3cccc(OC)c3)CC2)c1`, the outcome in test [4] was inactive. For the compound `NC(=O)C(=O)O`, the compound was called inactive in [1], in test [4] and in test [2]. In test [3], the Potency entry is “inactive”. For the compound `S=C(S)OC1CC2CC1C1CCCC21` (stereo not drawn), the result in [1] was inactive. With `O=C(O)c1cc(O)c(O)c(O)c1`, the call in [5], in [6], in test [7], in test [8], in test [9] and in [10] was inactive. Further, the outcome in test [11], in test [12], in [13], in test [14], in [15] and in [16] was inactive. Besides, the compound was classed as inactive in test [17], in test [18], in [19] and in test [20].
